PubChem BioAssay (EPA / NIEHS)
Active and inactive are the calls of the source. The calls were made as follows: active = hit-call score of the fitted dose curve at least 0.9, where 1 is the maximum; inactive = score below 0.9.

Legend:
Conditions in all cases: mRNA level, 48 h; actives raise or lower the signal
[1] = read-out: Phosphatase and tensin (PTEN), PTEN (gene 5728); assay: LTEA_HepaRG_PTEN: Life Technologies and Expression Analysis (LTEA) Assay for Phosphatase and tensin (PTEN) using HepaRG (AID 2283523)
In short: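 HepaRG cells, 48 h after plating, exposed in duplicate for 48 h in serum-free induction medium to 8 half-log concentrations up to 100 uM (0.5% DMSO). PTEN mRNA by qRT-PCR, normalized to ACTB, GAPDH, POLR2A; bidirectional fit versus DMSO.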

[2] = read-out: solute carrier (SLC22A1), SLC22A1 (gene 6580); assay: LTEA_HepaRG_SLC22A1: Life Technologies and Expression Analysis (LTEA) Assay for solute carrier (SLC22A1) using HepaRG (AID 2283524)
In short: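 Differentiated human HepaRG cells in serum-free induction medium, exposed 48 h in duplicate to 8-point half-log series from 100 µM top in 0.5% DMSO. SLC22A1 mRNA by TaqMan qRT-PCR normalized to ACTB, GAPDH, POLR2A; bidirectional fit versus DMSO.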

[3] = read-out: Pyruvate Dehydrogenase Kinase 4 (PDK4), PDK4 (gene 5166); assay: LTEA_HepaRG_PDK4: Life Technologies and Expression Analysis (LTEA) Assay for Pyruvate Dehydrogenase Kinase 4 (PDK4) using HepaRG (AID 2283525)
In short: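 HepaRG cells plated 48 h, then switched to serum-free induction medium and exposed in duplicate for 48 h to 8 half-log concentrations from 100 uM in 0.5% DMSO. PDK4 mRNA measured by qRT-PCR, normalized to ACTB, GAPDH and POLR2A; bidirectional fit versus DMSO.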

[4] = read-out: NAD(P)H dehydrogenase [quinone] 1 (NQO1), NQO1 (gene 1728); assay: LTEA_HepaRG_NQO1: Life Technologies and Expression Analysis (LTEA) Assay for NAD(P)H dehydrogenase [quinone] 1 (NQO1) using HepaRG (AID 2283526)
In short: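 Human HepaRG hepatic cells received chemicals for 48 h in serum-free induction medium with 0.5% DMSO, up to 100 uM. Expression was assessed by TaqMan qRT-PCR against housekeeping controls and fitted bidirectionally against DMSO.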

[5] = read-out: Nuclear factor erythroid 2-related factor 2 (Homo sapiens) (UniProt Q16236); assay: LTEA_HepaRG_NFE2L2: Life Technologies and Expression Analysis (LTEA) Assay for Nuclear factor erythroid 2-related factor 2 (NFE2L2) Transcription Factor using HepaRG (AID 2283527)
In short: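 Differentiated human HepaRG cells, serum-free induction medium, exposed 48 h in duplicate to eight half-log concentrations up to 100 uM in 0.5% DMSO. NFE2L2 mRNA by Fluidigm TaqMan qRT-PCR, normalised to ACTB, GAPDH, POLR2A; bidirectional change versus DMSO.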

[6] = read-out: succinate dehydrogenase complex iron sulfur subunit B (SDHB), SDHB (gene 6390); assay: LTEA_HepaRG_SDHB: Life Technologies and Expression Analysis (LTEA) Assay for succinate dehydrogenase complex iron sulfur subunit B (SDHB) using HepaRG (AID 2283528)
In short: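 Readout is SDHB transcript level by qRT-PCR, normalised to three housekeeping genes and fitted bidirectionally against 0.5% DMSO vehicle. Human HepaRG cells were treated for 48 h at up to 100 uM.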

[7] = read-out: solute carrier (SLCO1B1), SLCO1B1 (gene 10599); assay: LTEA_HepaRG_SLCO1B1: Life Technologies and Expression Analysis (LTEA) Assay for solute carrier (SLCO1B1) using HepaRG (AID 2283530)
In short: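 SLCO1B1 transcript levels were quantified by TaqMan qRT-PCR using three housekeeping genes for normalization. This followed 48 h chemical exposure (100 uM top, half-log, 8 points, 0.5% DMSO) of HepaRG liver cells, with gain or loss fitted relative to DMSO.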

[8] = read-out: sulfotransferase 2A1 (SULT2A1), SULT2A1 (gene 6822); assay: LTEA_HepaRG_SULT2A1: Life Technologies and Expression Analysis (LTEA) Assay for sulfotransferase 2A1 (SULT2A1) using HepaRG (AID 2283531)
In short: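 Expression change of SULT2A1, by qRT-PCR with three housekeeping-gene normalization, was scored bidirectionally versus DMSO. Cells: differentiated HepaRG, dosed in duplicate for 48 h across 8 points, highest 100 µM, half-log dilution, 0.5% DMSO.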

[9] = read-out: Transforming Growth Factor (TGFA), TGFA (gene 7039); assay: LTEA_HepaRG_TGFA: Life Technologies and Expression Analysis (LTEA) Assay for Transforming Growth Factor (TGFA) using HepaRG (AID 2283532)
In short: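 Differentiated HepaRG cells exposed 48 hours in serum-free induction medium, 0.5% DMSO vehicle, 8-point half-log series from 100 uM, in duplicate. TGFA mRNA by TaqMan qRT-PCR, normalised to ACTB, GAPDH, POLR2A; bidirectional fit versus DMSO.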

[10] = read-out: Signal transducer and activator of transcription 3 (Homo sapiens) (UniProt P40763); assay: LTEA_HepaRG_STAT3: Life Technologies and Expression Analysis (LTEA) Assay for Signal transducer and activator of transcription (STAT3) using HepaRG (AID 2283529)
In short: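 Differentiated HepaRG cells, serum-free induction medium, dosed 48 h in duplicate, 8 half-log concentrations from 100 uM in 0.5% DMSO. STAT3 mRNA by qRT-PCR, normalised to ACTB, GAPDH, POLR2A; bidirectional fit versus DMSO.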

Measured: AC50

Sequence of Signal transducer and activator of transcription 3 (Homo sapiens) (P40763 whole entry, looked up): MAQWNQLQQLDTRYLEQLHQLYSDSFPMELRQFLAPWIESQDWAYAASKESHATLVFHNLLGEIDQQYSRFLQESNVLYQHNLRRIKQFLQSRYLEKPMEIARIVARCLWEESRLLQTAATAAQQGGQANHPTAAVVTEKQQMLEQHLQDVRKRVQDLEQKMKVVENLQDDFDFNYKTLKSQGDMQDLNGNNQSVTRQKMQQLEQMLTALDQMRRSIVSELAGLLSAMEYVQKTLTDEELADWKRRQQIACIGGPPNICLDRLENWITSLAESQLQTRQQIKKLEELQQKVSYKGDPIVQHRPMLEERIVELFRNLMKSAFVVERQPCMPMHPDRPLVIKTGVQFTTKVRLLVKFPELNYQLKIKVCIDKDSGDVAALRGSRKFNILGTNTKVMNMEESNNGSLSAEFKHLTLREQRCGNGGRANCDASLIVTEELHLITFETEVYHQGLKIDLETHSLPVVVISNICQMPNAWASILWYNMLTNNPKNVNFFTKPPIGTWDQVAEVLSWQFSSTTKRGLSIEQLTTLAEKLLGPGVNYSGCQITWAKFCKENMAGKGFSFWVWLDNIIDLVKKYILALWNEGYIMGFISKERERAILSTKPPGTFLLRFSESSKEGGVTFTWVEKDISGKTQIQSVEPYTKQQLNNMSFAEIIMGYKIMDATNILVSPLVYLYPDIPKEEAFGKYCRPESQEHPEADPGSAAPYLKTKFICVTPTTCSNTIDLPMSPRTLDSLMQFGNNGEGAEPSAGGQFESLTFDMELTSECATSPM
Sequence of Nuclear factor erythroid 2-related factor 2 (Homo sapiens) (Q16236 whole entry, looked up): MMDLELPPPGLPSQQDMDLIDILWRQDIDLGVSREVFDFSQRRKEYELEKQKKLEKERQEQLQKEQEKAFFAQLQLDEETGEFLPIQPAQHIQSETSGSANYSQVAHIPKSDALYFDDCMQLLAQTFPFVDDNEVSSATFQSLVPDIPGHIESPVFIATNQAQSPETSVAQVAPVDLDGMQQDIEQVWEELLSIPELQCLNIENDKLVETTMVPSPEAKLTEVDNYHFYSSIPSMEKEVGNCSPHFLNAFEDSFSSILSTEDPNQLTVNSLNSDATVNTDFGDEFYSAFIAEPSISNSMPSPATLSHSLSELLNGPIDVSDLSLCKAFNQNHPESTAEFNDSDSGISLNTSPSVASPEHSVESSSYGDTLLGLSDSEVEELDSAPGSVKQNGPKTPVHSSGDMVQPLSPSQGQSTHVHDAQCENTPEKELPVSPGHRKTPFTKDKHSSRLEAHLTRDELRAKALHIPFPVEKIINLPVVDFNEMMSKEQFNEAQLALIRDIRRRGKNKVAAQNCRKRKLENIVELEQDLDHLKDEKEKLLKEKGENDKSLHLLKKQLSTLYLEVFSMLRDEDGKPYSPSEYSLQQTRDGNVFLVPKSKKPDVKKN

O=C(O)c1[nH]n(-c2ccc(S(=O)(=O)O)cc2)c(=O)c1N=Nc1ccc(S(=O)(=O)O)cc1
not listed: [10]
inactive: all other assays above

O=NO
not listed: [8]
inactive: all other assays above

CCCCCCCCCCCCCCCCO
active: [3] 66.3 µM | [8] 50 µM
inactive: all other assays above

Nc1nc(Cl)nc2c1ncn2[C@H]1C[C@H](O)[C@@H](CO)O1
inactive: [4] | [5] | [6] | [10]
active: [1] 3.12 µM | [2] 0.811 µM | [3] 0.452 µM | [7] 0.999 µM | [9] 0.2 µM

CC(C)NCC(O)c1ccc(O)c(O)c1 (stereo not given)
active: [2] 0.209 µM | [5] 0.2 µM | [7] 0.136 µM
not listed: [8] | [10]
inactive: all other assays above

CC(C)COC(=O)CCCCC(=O)OCC(C)C
not listed: [10]
inactive: all other assays above

Cc1ccc(C(C)(C)C)c(O)c1
inactive: all assays above

CC1(C)C(=O)NC(=O)N1CO
not listed: [10]
inactive: all other assays above

O=C1CCCCC1
inactive: all assays above

C=CCc1ccc(OC)c(OC)c1
active: [1] 0.0454 µM | [7] 0.315 µM | [9] 9.92 µM
not listed: [8]
inactive: all other assays above

N[C@@H](Cc1c[nH]c2ccccc12)C(=O)O
not listed: [10]
inactive: all other assays above

O=C(Oc1ccccc1)c1cccc(C(=O)Oc2ccccc2)c1
not listed: [10]
inactive: all other assays above

CC(C)(C)c1ccccc1
not listed: [10]
inactive: all other assays above

NC=O
inactive: all assays above

CCCCCCCC(=O)OC
active: [1] 12.2 µM
inactive: all other assays above

C#CC(O)C(CC)CCCC (stereo not given)
not listed: [8]
inactive: all other assays above

CCCCOC(=O)CCCCC(=O)OCCCC
active: [2] 0.243 µM
not listed: [10]
inactive: all other assays above

CCN(CC)CCOc1ccc(C(=C(Cl)c2ccccc2)c2ccccc2)cc1
inactive: [4]
active: [1] 78.5 µM | [2] 17.1 µM | [3] 42 µM | [5] 77.7 µM | [6] 78.1 µM | [10] 78.6 µM | [7] 13.3 µM | [9] 42 µM

NCCOCCOCCN
not listed: [8]
inactive: all other assays above

Cc1cn([C@H]2C=C[C@@H](CO)O2)c(=O)[nH]c1=O
not listed: [10]
inactive: all other assays above

NC(=Nc1ccccc1)Nc1ccccc1
not listed: [10]
inactive: all other assays above

CN(C)C(=O)NC1(c2ccccc2)CCN(CC[C@@]2(c3ccc(F)c(F)c3)CN(C(=O)c3ccccc3)CCO2)CC1
active: [2] 9.33 µM | [3] 21.1 µM
not listed: [8]
inactive: all other assays above

CCCC[C@H]1CN(CC2CCOCC2)C(=O)OC12CCN(C1(C)CCN(C(=O)c3c(C)ncnc3C)CC1)CC2
not listed: [8]
inactive: all other assays above

S=c1[nH]c2ccccc2s1
not listed: [8]
inactive: all other assays above

O=C(NS(=O)(=O)/C=C/c1cccs1)c1ccc(F)cc1Br
inactive: all assays above

O=C(O)c1cccnc1
inactive: all assays above

Oc1ccccc1O
inactive: all assays above

Cc1cc(SC2=C(O)C[C@@](CCc3ccc(N)cc3)(C(C)C)OC2=O)c(C(C)(C)C)cc1CO
active: [2] 7.05 µM | [3] 13.5 µM
not listed: [8]
inactive: all other assays above

CCc1nc(N)nc(N)c1-c1ccc(Cl)cc1
active: [2] 21.1 µM | [3] 50 µM
not listed: [8]
inactive: all other assays above

CC(C)c1cccc(C(C)C)c1
not listed: [8] | [10]
inactive: all other assays above

c1ccc2occc2c1
not listed: [4]
inactive: all other assays above

O=[Si]=O
not listed: [4]
inactive: all other assays above

NC1CCCCC1
not listed: [4]
inactive: all other assays above

CCOCCOCCO
not listed: [8] | [10]
inactive: all other assays above

CCC(C)N(C)C(=O)c1cc2ccccc2c(-c2ccccc2Cl)n1 (stereo not given)
active: [2] 6.3 µM | [3] 40.9 µM | [5] 16.8 µM | [6] 11.1 µM | [8] 8.44 µM
inactive: [1] | [10] | [7] | [9]

C=CCCCCCCCCCCCC
not listed: [4]
inactive: all other assays above

CC(=O)OCC(COC(C)=O)OC(C)=O
not listed: [8] | [10]
inactive: all other assays above

Oc1ccc(O)cc1
not listed: [8] | [10]
inactive: all other assays above

OCC(O)CO
not listed: [8] | [10]
inactive: all other assays above

CN(C)C(=O)NC1(c2ccccc2)CCN(CCC[C@]2(c3ccc(Cl)c(Cl)c3)CCCN(C(=O)c3ccccc3)C2)CC1
active: [2] 23.8 µM | [3] 19.2 µM | [4] 21.7 µM | [7] 19.5 µM | [8] 19.4 µM
inactive: [1] | [6] | [10] | [9]

CN(C)CCCN(C)CCCN(C)C
not listed: [4]
inactive: all other assays above

CCCCC(CC)COP(=O)(OCC(CC)CCCC)OCC(CC)CCCC (stereo not given)
not listed: [6]
inactive: all other assays above
